Pol kappa inh: qHTS for Inhibitors of Polymerase Kappa; purified Pol kappa, fluorescent DNA synthesis assay, 10 min; Potency, µM (series often up to 107 µM), usual class: inhibitors; 0.53% of 400,000 active; AID 588579, 2011
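Here, compound and 10 nM enzyme are combined for 15 min at room temperature; adding 50 nM substrate (final) starts DNA synthesis, tracked by fluorescence at 0 and 10 min against buffer-only wells.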
POLI inh: qHTS for Inhibitors of Polymerase Iota; DNA polymerase iota (Homo sapiens), Q9UNA4; Pol iota fluorescent replication assay, 10 min; Potency, µM (highest dose often 115 µM), usual class: inhibitors; 1% of 390,000 active; AID 588590, 2011
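Pol iota at 10 nM preincubated 15 min with compounds at room temperature; reaction started with fluorescent substrate, 50 nM final. Fluorescence read kinetically at 0 and 10 min; buffer-only wells as negative control.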
Pol beta inh: qHTS Assay for Inhibitors of DNA Polymerase Beta; P06746; Pol beta primer extension/strand displacement, fluorescence kinetic; Potency, µM (doses to about 114 µM), actives largely listed as inhibitors; 1.3% of 340,000 active
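Pol beta (10 nM) and compounds were preincubated 15 min at room temperature, then 50 nM substrate (final) started primer extension/strand displacement. Reads were taken at 0 and 10 min; concentration-response data were fitted to a four-parameter Hill equation.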
GLS inhibitor: qHTS for Inhibitors of Glutaminase (GLS); Glutaminase kidney isoform, mitochondrial (Homo sapiens), O94925; GLS enzymatic activity, qHTS titration; Potency, µM (highest dose often 45.5 µM), hits mostly inhibitors; 0.21% of 410,000 active
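Glutamate formation by hKGA was monitored fluorometrically using coupled glutamate oxidase, HRP and Amplex Red. Substrate was added as 1 mM L-glutamine solution; incubation was 30 min at RT after an initial read.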
Pol eta inh: qHTS for Inhibitors of Polymerase Eta. DNA polymerase eta (Homo sapiens), Q9Y253. recombinant Pol eta, fluorescent DNA replication assay. Potency, µM (highest dose often 114 µM), usual class: inhibitors. 1.2% of 390,000 active. AID 588591, 2011
Target sequence (Q9Y253 whole entry, looked up): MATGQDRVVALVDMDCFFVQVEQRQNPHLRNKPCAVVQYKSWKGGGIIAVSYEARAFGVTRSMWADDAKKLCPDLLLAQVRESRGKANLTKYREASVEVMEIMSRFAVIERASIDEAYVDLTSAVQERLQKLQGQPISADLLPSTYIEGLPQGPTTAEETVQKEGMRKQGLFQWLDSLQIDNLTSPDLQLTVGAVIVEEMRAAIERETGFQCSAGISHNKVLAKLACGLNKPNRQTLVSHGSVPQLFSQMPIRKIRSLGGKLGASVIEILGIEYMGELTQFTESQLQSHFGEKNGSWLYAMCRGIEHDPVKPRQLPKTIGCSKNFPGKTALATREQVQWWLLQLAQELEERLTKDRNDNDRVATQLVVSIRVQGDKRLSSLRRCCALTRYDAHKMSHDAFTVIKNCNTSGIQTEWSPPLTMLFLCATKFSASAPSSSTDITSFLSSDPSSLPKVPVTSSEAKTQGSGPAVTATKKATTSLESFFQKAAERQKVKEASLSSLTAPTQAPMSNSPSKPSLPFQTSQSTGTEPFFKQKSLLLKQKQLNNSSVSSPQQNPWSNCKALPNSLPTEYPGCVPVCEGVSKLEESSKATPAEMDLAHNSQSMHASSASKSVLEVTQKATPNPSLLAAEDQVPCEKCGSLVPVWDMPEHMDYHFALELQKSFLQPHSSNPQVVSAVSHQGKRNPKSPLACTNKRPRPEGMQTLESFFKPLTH
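Pol eta (10 nM) was preincubated with compounds for 15 min at room temperature, after which fluorescent replication substrate (50 nM final) was added to start the reaction. Fluorescence was read kinetically at 0 and 10 min.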
APEX1 inh: qHTS Assay for Inhibitors of the Human Apurinic/apyrimidinic Endonuclease 1 (APE1); 0.35% of 350,000 active; Potency, µM (doses to about 65.8 µM), hits mostly inhibitors; recombinant APE1, TAMRA/BHQ-2 abasic DNA cleavage fluorescence; also: nearly all actives have a fitted effect of over 55% in size
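Readout is kinetic fluorescence (ex 525, em 598 nm) from cleavage of 50 nM TAMRA/BHQ-2 THF abasic duplex by 0.75 nM APE1, compound added 15 min beforehand at RT.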
Each line names hits and unclear results; the compound was inactive in the other large screens. Hits are enriched below; roughly 2.4% of the tested compounds scored in any of these assays. Calls follow the shape of the dose curve; as a rule, active = well fitted curve in the direction sought with a large enough effect; inconclusive = small, poorly fitted or top-dose-only effect, or another doubt; inactive = no such curve, though single readings can be large; an effect the other way counts as inactive or inconclusive.

CC(=O)NC(=S)Nc1ccc(-c2nc3ccc(C)cc3s2)cc1	none
O=[N+]([O-])c1cc(CN(CCO)CCO)ccc1O	Pol kappa inh inconclusive, POLI inh 25µM, Pol beta inh 50µM, Pol eta inh inconclusive
CCN(CC(=O)NC1CCS(=O)(=O)C1)S(=O)(=O)c1ccc(F)cc1 (stereo unspecified)	Pol beta inh 16µM, Pol eta inh inconclusive
Nc1scc2c(C(=O)N/N=C/c3ccc(Cl)cc3)nn(-c3ccccc3)c(=O)c12	Pol kappa inh inconclusive, POLI inh 6.3µM, APEX1 inh inconclusive
CCNC(=O)N1CCN(/[N+]([O-])=N/Oc2ccc([N+](=O)[O-])cc2[N+](=O)[O-])CC1	POLI inh inconclusive (no result: Pol beta inh, GLS inhibitor, Pol eta inh, APEX1 inh)
Cc1nnc(N/N=C/c2c(Cl)cccc2Cl)n1N	POLI inh 11µM
COC(=O)c1ccccc1NC(=O)c1cc2ncc(Br)cn2n1	POLI inh inconclusive, Pol beta inh 44.7µM, Pol eta inh 7.08µM
Oc1cccc(O)c1O	Pol kappa inh 2.99µM, GLS inhibitor inconclusive, APEX1 inh 1.26µM (no result: POLI inh, Pol beta inh, Pol eta inh)
Cc1ccc(-c2nn3c(C)nnc3s2)cc1NC(=O)c1ccc(Br)o1	none
O=[N+]([O-])c1ccccc1S(=O)(=O)N1CCSCC1	Pol eta inh 89µM (no result: Pol beta inh)
Nc1nc2[nH]cc(CCc3ccc(C(=O)NC(CCC(=O)O)C(=O)O)cc3)c2c(=O)[nH]1 (stereo unspecified)	none (no result: POLI inh, Pol beta inh, Pol eta inh, APEX1 inh)
CC(=O)N1CCCc2cc(S(=O)(=O)N3CCCC(C(=O)NCc4ccc(C)cc4)C3)ccc21 (stereo unspecified)	none
CCOC(=O)Nc1cccc(Cl)c1C	Pol eta inh inconclusive
O=C(N/N=C/c1ccccc1Cl)c1nc2ccc([N+](=O)[O-])cc2c(=O)[nH]1	POLI inh 10µM
Cc1cc(C)nc(N2CCCC(C(=O)NC3CC3)C2)n1 (stereo unspecified)	none
COc1ccc(CNC(=O)COC(=O)C(CCSC)NC(=O)c2ccco2)cc1OC (stereo unspecified)	none (no result: Pol beta inh)
COC/C=C/C1=CC2=CC(=O)C(C)(OC(=O)c3cnc4ccccc4n3)C(=O)C2=CN1CC1CC1 (stereo unspecified)	Pol kappa inh inconclusive, POLI inh inconclusive, Pol eta inh inconclusive (no result: Pol beta inh)
O=C(O)c1cc(N/N=C/c2cccs2)ccc1Cl	Pol beta inh 22µM (no result: Pol kappa inh, POLI inh, GLS inhibitor, Pol eta inh)
CCOC(=O)C1=C(C)NC2=C(C(=O)CCC2)C1c1ccc(O)c(OCC)c1 (stereo unspecified)	none
COC(=O)c1cccc(NC(=O)CCN2C(=O)NC(C)(C)C2=O)c1	none (no result: Pol kappa inh, POLI inh, Pol beta inh, APEX1 inh)
O=c1c(C(c2ccc(Cl)cc2)c2c(O)nc3n(c2=O)CCS3)c(O)nc2n1CCS2	Pol kappa inh inconclusive, POLI inh inconclusive, Pol eta inh 89µM
COc1ccccc1Nc1n[nH]c(=S)s1	GLS inhibitor 10µM
COc1ccc(CCN2C(=O)/C(=C\c3ccco3)SC2=S)cc1OC	POLI inh inconclusive, Pol beta inh 28.2µM
O=C(NCc1ccc2c(c1)OCO2)c1ccc(NC(=O)C2CCCO2)cc1 (stereo unspecified)	none
COc1ccc2c(c1)C1OCCC1C(c1ccco1)N2 (stereo unspecified)	POLI inh 79µM, GLS inhibitor inconclusive (no result: Pol beta inh, APEX1 inh)
COc1ccc(-c2ccc(/C=N/N3C(=O)C4C5C=CC(C6CC56)C4C3=O)o2)c([N+](=O)[O-])c1 (stereo unspecified)	Pol beta inh inconclusive, Pol eta inh inconclusive
Cc1c(C(=O)NNC(=O)c2ccccc2O)oc2ccc(Br)cc12	POLI inh inconclusive, Pol eta inh inconclusive (no result: Pol beta inh, APEX1 inh)
N#Cc1c(NC(=O)c2ccccc2Cl)n(Cc2ccccc2)c2nc3ccccc3nc12	POLI inh 20µM, Pol beta inh 70.8µM, Pol eta inh 35.5µM
CCOCCCNC(=O)/C(C#N)=C/c1ccc(C(=O)OC)cc1	none
O=C(CCCN1C(=O)/C(=C\c2ccco2)SC1=S)Nc1ccc2ccccc2c1	Pol beta inh 20µM, Pol eta inh inconclusive
CN1CCN(C(=O)c2ccc3c(=O)n(-c4ccc(F)cc4)c(=S)[nH]c3c2)CC1	none
O=C(CN1C(=O)CSc2cc(S(=O)(=O)N3CCCCCC3)ccc21)NCCc1ccccc1	none
CCCc1cnc2c(c1SCc1cccc(F)c1)c(=O)n(C)c(=O)n2C	none (no result: APEX1 inh)
Cc1sc(-n2cccc2)c(C(=O)O)c1C	POLI inh inconclusive, Pol beta inh inconclusive, Pol eta inh 89µM
CCN1C(C)=C(C(=O)OC(C)C)C(c2ccccc2Cl)C2=C1COC2=O (stereo unspecified)	none (no result: POLI inh, Pol beta inh, GLS inhibitor, Pol eta inh)
COc1ccc(C2C(C(C)=O)=C(C)N=c3s/c(=C/c4ccc5c(c4)OCO5)c(=O)n32)cc1 (stereo unspecified)	Pol beta inh 11µM (no result: Pol kappa inh, POLI inh, GLS inhibitor, Pol eta inh)
CN1C(=O)/C(=C/c2ccc(OCc3ccc(C(=O)O)cc3)c(Cl)c2)NC1=S	Pol beta inh 35µM, Pol eta inh inconclusive
Cc1cc(C)cc(OCC(=O)Nc2ccc(-n3cnnn3)cc2)c1	POLI inh 32µM (no result: Pol beta inh)
CCCc1ccc(O)c(N=Cc2cc(Br)cc(OCC)c2O)c1	POLI inh inconclusive, Pol beta inh 20µM
NC(=O)N/N=C/c1c(O)ccc2oc3c(c12)CCCC3	none
Cc1ccc2c(CC(=O)Nc3sccc3C(N)=O)coc2c1	POLI inh 79.4µM, Pol eta inh inconclusive
COC(=O)CSc1nc2c(c(-c3ccco3)c1C#N)CCCC2	POLI inh inconclusive, Pol beta inh 22.4µM, Pol eta inh inconclusive
CC1=Nc2ccccc2/C1=C/c1sc(=S)n(-c2cccc(C(=O)O)c2)c1O	Pol kappa inh inconclusive, POLI inh inconclusive, Pol eta inh 35µM
CCOCCOc1cc(NCc2ccccc2)c2ncn(C(C)C)c2c1	POLI inh 35.5µM (no result: Pol beta inh, APEX1 inh)
Cc1ccc2oc(-c3cc(NC(=O)c4cccs4)cc(C)c3O)nc2c1	none (no result: APEX1 inh)
CCOc1cccc(/C(O)=C2/C(=O)C(=O)N(Cc3cccnc3)C2c2ccco2)c1 (stereo unspecified)	none
CCOC(=O)c1c(-n2cnnn2)sc2c1CCCC2	none
NS(=O)(=O)c1cccc(NC(=O)CCC(=O)c2cccs2)c1	none
CC(=O)c1ccc(S(=O)(=O)Nc2ccc(C(=O)N(C)CC(=O)Nc3cccc(C)c3C)cc2)cc1	Pol kappa inh inconclusive, POLI inh inconclusive, Pol eta inh 32µM (no result: Pol beta inh)
